# According to PubChem BioAssay AID686978 (National Center for Advancing Translational Sciences (NCATS), 2013):
# The whole screen tested about 420,000 compounds, of which about 64,000 (15%) were called active. About 27% were inconclusive and are not listed. Calls follow the shape of the dose curve; as a rule, active = well fitted inhibition curve with a large enough effect; inconclusive = small, poorly fitted or top-dose-only effect; inactive = flat fitted curve, though single readings scatter. Only a sample is shown.
# Assay: qHTS for Inhibitors of human tyrosyl-DNA phosphodiesterase 1 (TDP1): qHTS in cells in absence of CPT; also: nearly all actives have a fitted effect of over 55% in size
# Conditions: DT40 Tdp1-/- hTDP1 cells, no CPT, ATP luminescence, 48 h; activity change, negative = growth inhibition: at 46.2 µM (top of the series)
# Method in brief: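 Cells were dispensed at 400 per well, compounds added by pin tool, plates incubated ≥48 hr at 37 °C, then CellTiter-Glo added for 30 min at room temperature before luminescence reading. Line: DT40 Tdp1-/- complemented with hTDP1; camptothecin omitted.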
# % is scaled to controls: 0 for no effect and ±100 for the full control effect; potency is read from the fitted curve at half-maximal effect.
SMILES,"activity change, negative = growth inhibition",Potency
NC(=O)C1=C[C@@H](c2ccc3c(c2)OCO3)C[C@@H](OCCCCO)O1,2.17% (inactive),–
O=C(CSc1ccc(C(F)(F)F)cc1[N+](=O)[O-])NCCOc1ccccc1,-16.7% (inactive),–
CC(=O)Nc1ccc(N2C(=O)C3C4C=CC(CC4)C3C2=O)cc1 (centres undefined),1.9% (inactive),–
O=C(NNC(=O)c1cccc(S(=O)(=O)Nc2ccc(Cl)cc2)c1)c1ccc(=O)[nH]c1,27.3% (inactive),–
CC(C)=C1C2CCC1C1C(=O)N(NC(=O)c3ccco3)C(=O)C21 (centres undefined),-5.27% (inactive),–
C=CCNc1scc(-c2ccccc2)[n+]1CC=C,-27.5% (inactive),–
Cc1ccc(NC(=O)CSc2nc3c([nH]c4ccccc43)c(=O)n2-c2ccccc2)c(C)c1,–,16.4 µM (active)
CCCC(=O)N1CCC(CCC(=O)NC2CC2)CC1,3.6% (inactive),–
Cc1ccccc1NC(=O)CSc1nc2ccc(Nc3nc(N4CCOCC4)nc(N4CCOCC4)n3)cc2s1,–,14.6 µM (active)
CSc1ncnc2c1ncn2CC(=O)C1CCC2C3CCC4=CC(=O)CCC4(C)C3CCC12C (centres undefined),–,5.8 µM (active)
Cc1cccc(C(=O)OCC(=O)NCC(C)C)c1O,-2.49% (inactive),–
O=C(Nc1ccc(NC(=O)c2ccccc2F)cc1)c1ccccc1F,-0.0635% (inactive),–
CCS(=O)(=O)c1ccc(-c2cccc(NC(=O)c3ccc(Br)o3)c2)nn1,-16.7% (inactive),–
CC(=O)OCC1(O)CC23CCC4c5ccoc5CCC4(C)C2CCC1C3 (centres undefined),–,14.6 µM (active)
CCOC(=O)c1cc2c(n(-c3ccc(C)cc3)c1=O)CCCC2=O,-13.6% (inactive),–
Cc1c(C(=O)Nc2cccc(-c3nnc4n3CCCCC4)c2)oc2ccccc12,–,16.4 µM (active)
O=C(Nc1ccc(OC(F)(F)F)cc1)c1ccc2c(c1)no[n+]2[O-],–,3.66 µM (active)
COc1cccc(S(=O)(=O)NCc2ccc(C(=O)NCc3ccccn3)cc2)c1,–,0.92 µM (active)
O=C(O)CN1c2cccc3cccc(c23)S1(=O)=O,-23.5% (inactive),–
O=C(c1cccc(C(=O)N2CCN(c3ccc(F)cc3)CC2)c1)N1CCN(c2ccc(F)cc2)CC1,–,13 µM (active)
COC(=O)c1cc(NC(=O)CCS(=O)(=O)c2cc(Br)cc3c2N(C(=O)C2CC2)CC3)cc(C(=O)OC)c1,-14.6% (inactive),–
CC(C)(C)Cc1nnc(NC(=O)c2cc(-c3ccccc3)nc3ccccc23)s1,-26.7% (inactive),–
CC1CCN(S(=O)(=O)c2ccc3c(c2)N(CC(=O)NCCc2ccccc2)C(=O)CO3)CC1,–,20.6 µM (active)
CC1CCCN(c2cc3c(cc2F)c(=O)c(S(=O)(=O)c2cccc(Cl)c2)cn3Cc2ccccc2)C1 (centres undefined),-15% (inactive),–

SMILES,"activity change, negative = growth inhibition",Potency
C=CCn1c(COc2ccccc2C)nnc1SCC(=O)O,2.03% (inactive),–
Cc1nn(CC(=O)Nc2ccc(N(C)C)cc2)c(C)c1[N+](=O)[O-],-26.8% (inactive),–
CC(=C/c1ccccc1)/C=N/NC(=O)c1cc(C)oc1C,-18.6% (inactive),–
CCc1cc(=O)oc2cc(OCC(=O)N3CCCc4ccccc43)ccc12,-0.399% (inactive),–
O=C(NCc1cccnc1)Nc1ccccc1F,-1.9% (inactive),–
CCOC(=O)c1sc2nc(C)nc(SCC(N)=O)c2c1C,2.57% (inactive),–
O=C(O)c1ccn(COc2ccc(Br)cc2)n1,-11.4% (inactive),–
O=C1NC[C@H](CCCCN2C[C@H](Cc3ccc(O)cc3)N(CCc3ccccc3)C(=O)C2=O)N(CCc2ccccc2)C1=O,-4.41% (inactive),–
Cc1ccnc(-n2sc3ccccc3c2=O)n1,–,5.17 µM (active)
COc1ccc(OCC(O)CN(C)C(=O)C(C)Oc2ccccc2)cc1 (centres undefined),-27.4% (inactive),–
O=C(NCc1ccc2c(c1)OCO2)c1c(-c2ccsc2)sc2ccccc12,–,14.6 µM (active)
NC(=O)c1c(NC(=O)c2ccccc2)sc2c1CCCC2,-1.15% (inactive),–
O=c1cnc2cnc(Nc3ccccc3)nc2n1Cc1ccc(F)cc1,-27.5% (inactive),–
O=C(NCc1ccc2c(c1)OCO2)C(=O)NCC1OCCN1S(=O)(=O)c1ccc(F)cc1 (centres undefined),-8.46% (inactive),–
CCCc1ccc(OCc2ccc(C(=O)N/N=C/c3cccc([N+](=O)[O-])c3)o2)c(OC)c1,–,6.51 µM (active)
O=C(Nc1ccccc1C(=O)N1CCCCC1)c1ccco1,-1.83% (inactive),–
COc1ccc(CCC(=O)OCC(=O)Nc2ccc(C)c(S(=O)(=O)N(C)C)c2)cc1,-4.58% (inactive),–
COc1ccccc1/C=C/C(=O)NC(=S)N1CCOCC1,-12.6% (inactive),–
CCOc1ccccc1N(CC)C(=O)c1cc2ccc3cccnc3c2[nH]1,–,5.8 µM (active)
O=C(CCNS(=O)(=O)c1ccccc1C(F)(F)F)NCc1ccc2c(c1)OCO2,-0.322% (inactive),–
CC(C)(C)C(=O)c1c(N)[nH]c(C(=O)c2ccccc2)c1-c1ccc(F)cc1,-27% (inactive),–
CC1CCN(C(=O)/C(=C\c2ccccc2F)NC(=O)c2ccccc2)CC1,-22.6% (inactive),–
Cc1cc2oc(=O)cc(CN3CCN(S(=O)(=O)c4cccs4)CC3)c2cc1C(C)C,–,20.6 µM (active)
N/C(=N/O)c1cccn1Cc1ccccc1[N+](=O)[O-],1.55% (inactive),–

SMILES,"activity change, negative = growth inhibition",Potency
Cc1cc([N+](=O)[O-])nn1CCCC(=O)Nc1cccnc1Cl,2.23% (inactive),–
CCc1ccc(N2CC(O)=C(c3nc4ccccc4c(=O)[nH]3)C2=N)cc1,–,14.6 µM (active)
CCN(CC)C(=O)CS(=O)CC(=O)Nc1cc(OCCOC)c(Cl)cc1Cl (centres undefined),-3.24% (inactive),–
COc1cc(OC)c2ccc(=O)oc2c1C(CCN1CCN(c2ccccc2)CC1)c1ccc2c(c1)OCO2 (centres undefined),–,16.4 µM (active)
Cc1ccc(S(=O)(=O)N/N=C(\c2ccccc2)C2CC2)cc1,10% (inactive),–
CCn1c(CNC(=O)c2ccco2)nnc1SCC(=O)Nc1cccc(F)c1,25.7% (inactive),–
CCN(CC)CCNC(=O)Cn1cnc2sc(C)c(S(=O)(=O)N3CCOCC3)c2c1=O,-4.5% (inactive),–
CCN(C(=O)COC(=O)CCC(=O)c1cccs1)C1CCCCC1,-9.9% (inactive),–
S=c1c2[nH]cnc2ncn1CCSc1ncnc2nc[nH]c12,-24.7% (inactive),–
O=C(NCc1ccco1)/C(=C/c1ccco1)NC(=O)c1ccccc1,-12.2% (inactive),–
COc1ccc(C(=O)COC(=O)CN2C(=O)C3CC=CCC3C2=O)c(OC)c1 (centres undefined),-1.18% (inactive),–
COC(=O)CCCCC1=CCC2C(=O)C=C(O)C2C1 (centres undefined),4.57% (inactive),–
COCCNC(=O)C1CCCN(Cc2ccccc2Cl)CC1 (centres undefined),-3.91% (inactive),–
CCn1c(CNC(=O)c2ccccc2)nnc1SCC(=O)N1CCN(c2ccccc2)CC1,-18.4% (inactive),–
CCOC(=O)C1=C(C)NC(=S)NC1c1cccs1 (centres undefined),-3.91% (inactive),–
O=C(Nc1ccccc1)Nc1ccccc1C(=O)NCc1ccco1,-17.1% (inactive),–
CC(C)C(c1nnnn1C(C)(C)C)N1CCN(Cc2cccnc2)CC1 (centres undefined),8.15% (inactive),–
Cn1cccc1C(=O)N1CCc2ccccc2C1,0.109% (inactive),–
O=C(NC1CCCC1)c1ccc(Br)s1,-11.5% (inactive),–
COc1ccc(CNc2ncncc2-c2ccccc2C)c(OC)c1,-21.4% (inactive),–
CC(C)CCn1cnc2c1c(=O)n(CC(=O)NC(N)=O)c(=O)n2Cc1ccccc1,5.92% (inactive),–
CCOc1ccc(NC(=O)c2c(NC(=O)Cc3ccccc3)sc3c2CCC(C)C3)cc1 (centres undefined),–,20.6 µM (active)
O=C(c1cccs1)n1nc(NCc2ccccc2)nc1NCc1ccccc1,-25.3% (inactive),–
O=c1cc(CN2CCN(S(=O)(=O)/C=C/c3ccccc3)CC2)c2ccc(O)cc2o1,–,20.6 µM (active)

SMILES,"activity change, negative = growth inhibition",Potency
Cn1c(SCC(=O)N2CCCCC2)nc2c(c1=O)SCC2,4.08% (inactive),–
COc1ccc(-c2ccc(=O)n(CC(=O)Nc3ccc(Br)cc3F)n2)cc1,-9.62% (inactive),–
Cn1c(Cc2csc(N)n2)nnc1SC/C=C/c1ccccc1,-1.41% (inactive),–
O=S(=O)(c1ccc(F)cc1)N1CCN(Cc2ccccc2C(F)(F)F)CC1,-14.4% (inactive),–
COc1cccc(C(=O)NNC(=O)/C=C/c2ccccc2)c1,19.2% (inactive),–
CC1CCN(C(NC(=O)c2ccco2)C(=O)c2ccccc2)CC1 (centres undefined),-16.8% (inactive),–
Cc1cccc(-c2cnc(C(O)c3cc(C)cc(C)c3)[nH]2)c1 (centres undefined),-21.6% (inactive),–
CCOC(=O)C1=CN(Cc2ccc(Br)cc2)S(=O)(=O)N(C)C1C (centres undefined),-29.2% (inactive),–
O=C(OC12CC3CC(CC(C3)C1)C2)c1ccc(NCc2cc(O)ccc2O)cc1,–,1.64 µM (active)
CCC(C)NC(=O)c1nn(C)c(=O)c2ccccc12 (centres undefined),-8.51% (inactive),–
CC(=O)Nc1ccc(N2C(=O)CC(Sc3nccc(C)n3)C2=O)cc1 (centres undefined),-28.4% (inactive),–
Cc1ccc2cc(C)c(N3CCC(C)CC3)nc2c1,-35.6% (inactive),–
COc1cccc(N2C(=O)CC(N3CCN(S(=O)(=O)c4ccccc4)CC3)C2=O)c1 (centres undefined),-3.21% (inactive),–
CCOCCCNC(=O)c1ccc(CS(=O)(=O)c2cccc(C(F)(F)F)c2)o1,6.63% (inactive),–
C#CCN(N(C)c1ncc(C(F)(F)F)cc1Cl)S(=O)(=O)c1ccc2ccccc2c1,-19.9% (inactive),–
Cn1nc(C(F)(F)F)c(-c2ccc(F)cc2)c1NC(=O)CSCC(=O)O,4.22% (inactive),–
CCOC(=O)N/N=C/c1cccnc1,-4.41% (inactive),–
COc1ccccc1CC(NC(C)=O)C(=O)NC1CCN(C(=O)Nc2ccccc2Cl)CC1 (centres undefined),1.02% (inactive),–
C=CC(=O)Nc1ccc(Nc2ccnc(Nc3ccc(N4CCN(C)CC4)cc3)n2)cc1,-92.1% (inactive),–
CC[C@]1(C(=O)OC)[C@H]2C(=O)N(C)C(=O)[C@H]2[C@H]2CN(C)C(=NCc3ccccc3)N21,-2.94% (inactive),–
Cc1ccc(Nc2c3c(nc4ccccc24)CCC3)cc1,–,18.4 µM (active)
CCCCc1nc(SCC(=O)Nc2nnc(C(C)C)s2)n[nH]1,-3.34% (inactive),–
